Source: PubChem BioAssay
The list is not random: actives were taken first. Their share in the collection is about 4.5%.
NALP3 yeast inh – NALP3 inflammasome inhibitors in reconstituted yeast, primary screen, luminescence, uHTS | inhibition, % at 10 µM | AID 2825, 2010 | 330,000 tested, 0.39% active | Yeast reconstituted NLRP3/ASC/caspase-1, beta-gal luminescence, 24 h;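 active = inhibition of 50% or more; inactive = inhibition below 50%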
PfHsp90 yeast 2 – growth inhibition of PfHsp90-expressing yeast, primary screen, antimalarial PfHsp90 inhibitor project, S. cerevisiae, BacTiter-Glo luminescence, single point, set 2; BacTiter-Glo ATP, 48 h; yeast lacking PDR1 and PDR3 efflux regulators; inhibition, % at 9.4 µM; 310,000 tested, 0.32% active;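 active = every replicate shows inhibition above about 80%, whatever the replicate mean, limit read from the data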
TIM10 inh – growth inhibitors of isogenic TIM10 control yeast, primary screen, counter-screen for tim10-1 yeast inhibitor project, luminescence, uHTS; S. cerevisiae TIM10 strain growth, BacTiter-Glo luminescence, 24 h; inhibition, % at 10 µM; 330,000 tested, 1.4% active;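 active = inhibition of 40% or more at the single tested concentration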;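 also: wild-type TIM10 isogenic control strain grown at permissive 25 °C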
SKKanGAS inh – S. pyogenes SKKanGAS growth inhibitors in kanamycin, primary screen, streptokinase expression inhibitor project, SKKanGAS strain, BacTiter-Glo luminescence; 6 h; inhibition, % at 7.5 µM; 300,000 tested, 1.3% active; AID 1662, 2009;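 active = mean replicate score, as percent of positive control median, at least 50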;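 also: strain carries kanamycin resistance gene driven by streptokinase promoter and grows in 40 µg/ml kanamycin; loss of luminescence reflects streptokinase promoter inhibition or plain growth inhibition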
tim10-1 inh – growth inhibitors of tim10-1 mutant yeast, primary screen, luminescence, uHTS; S. cerevisiae tim10-1 ts strain growth, BacTiter-Glo, 24 h; 330,000 tested, 2.2% active; inhibition, % at 20 µM; AID 463190, 2010;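 active = inhibition of at least 40%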;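 also: mutant grown at 25 °C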
tim23-1 inh – growth inhibitors of tim23-1 mutant yeast, primary screen, luminescence, uHTS; 330,000 tested, 1.3% active; AID 463212, 2010; inhibition, % at 20 µM; S. cerevisiae tim23-1 growth, BacTiter-Glo luminescence, 24 h;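 active = growth inhibition of the mutant yeast at or above 50%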;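 also: temperature-sensitive mutant grown at 25 °C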
NALP3 confirm – NALP3 inhibitors retested in yeast, confirmation, luminescence, single concentration; shares compounds with NALP3 yeast inh; yeast expressing human NALP3; inhibition, % at 10 µM; 1,300 tested, 81% active; AID 435006, 2010; in the data active = inhibition above about 48%
Casp1-ASC yeast – CASP1-PYCARD signaling inhibition in yeast, confirmatory test, counterassay for NLRP3 inhibitor program, one-dose | AID 488784, 2010 | shares compounds with NALP3 yeast inh | inhibition, % at 10 µM | 1,000 tested, 66% active | yeast expressing Caspase-1-ASC, luminescence counter screen
NALP3 yeast rt – NALP3 inhibitors in yeast, repeat test, confirmation, luminescence, single concentration, retest. shares compounds with NALP3 yeast inh. yeast expressing human NALP3, luminescence read-out. inhibition, % at 10 µM. 1,000 tested, 53% active
tim10-1 conf – growth inhibitors of tim10-1 mutant yeast, confirmation, single concentration, luminescence, S. cerevisiae; shares compounds with tim10-1 inh; S. cerevisiae tim10-1 ts strain growth, BacTiter-Glo, 24 h; inhibition, % at 20 µM; 7,400 tested, 56% active; AID 463213, 2010;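 active = inhibition of yeast growth at or above a set limit in either of two repeat tests at 20 µM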;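 also: tim10-1 mutant grown at permissive 25 °C to find synthetic lethal compounds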
TIM10 conf – growth inhibitors of wild-type TIM10 yeast, confirmation, counter-screen for tim10-1 synthetic lethality project, single concentration, luminescence, S. cerevisiae | shares compounds with TIM10 inh | S. cerevisiae tim10 strain growth, BacTiter-Glo luminescence, 24 h | inhibition, % at 10 µM | 4,600 tested, 63% active;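 active = inhibition of yeast growth at or above a set limit in either of two replicates at 10 µM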; also: this counterscreen used the strain with wild-type TIM10
tim23-1 confirm – tim23-1 mutant yeast growth inhibitors, confirmation, luminescence, single concentration; 4,400 tested, 83% active; inhibition, % at 20 µM; S. cerevisiae tim23-1 growth, BacTiter-Glo luminescence, 24 h; shares compounds with tim23-1 inh;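 active = inhibition above about 39% in either of two replicate wells at 20 µM, limit read from the data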;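 also: temperature-sensitive tim23-1 mutant grown at 25 °C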
Hits are given with their value. Rule as the data show it, unless noted: active = inhibition above about 50%; inactive = the rest.

What do the screens show for `COc1ccc(/C=C2/Sc3ccc(C(=O)N4CCOCC4)cc3NC2=O)cc1OC`?
NALP3 yeast inh: inactive; PfHsp90 yeast 2: inactive; TIM10 inh: inactive; SKKanGAS inh: inactive; tim10-1 inh: inactive; tim23-1 inh: inactive

What do the screens show for `CC(C)(O)CN(C(=O)c1ccccc1)C1CCCCC1`?
PfHsp90 yeast 2: inactive

What do the screens show for `COC(=O)CNC(=O)CSc1nc2sccc2c(=O)n1-c1ccccc1`?
NALP3 yeast inh: inactive; PfHsp90 yeast 2: inactive; TIM10 inh: inactive; SKKanGAS inh: inactive; tim10-1 inh: inactive; tim23-1 inh: inactive

What do the screens show for `COc1cccc(C(=O)Nc2ccccc2)c1`?
NALP3 yeast inh: 51; PfHsp90 yeast 2: inactive; TIM10 inh: 44; SKKanGAS inh: inactive; tim10-1 inh: inactive; tim23-1 inh: 50; NALP3 confirm: 80; Casp1-ASC yeast: inactive; NALP3 yeast rt: inactive; TIM10 conf: inactive; tim23-1 confirm: 58

Results for O=c1c2ccccc2nc2c3ccccc3cnn12 ?
NALP3 yeast inh: 56; PfHsp90 yeast 2: inactive; TIM10 inh: inactive; SKKanGAS inh: inactive; tim10-1 inh: inactive; tim23-1 inh: 55; NALP3 confirm: 63; Casp1-ASC yeast: 55; NALP3 yeast rt: 66; tim23-1 confirm: 64

What do the screens show for `COc1cccc(NC(=O)c2cccs2)c1`?
NALP3 yeast inh: 68; TIM10 inh: 66; SKKanGAS inh: inactive; tim10-1 inh: inactive; tim23-1 inh: 51; NALP3 confirm: 81; Casp1-ASC yeast: 71; NALP3 yeast rt: 57; TIM10 conf: 56; tim23-1 confirm: 75

Results for Cc1ccc(-n2nnnc2SCC(=O)N2CCc3ccccc3C2)cc1 ?
NALP3 yeast inh: 70; PfHsp90 yeast 2: inactive; TIM10 inh: 41; SKKanGAS inh: inactive; tim10-1 inh: 46; tim23-1 inh: 54; NALP3 confirm: 76; Casp1-ASC yeast: 77; NALP3 yeast rt: 74; tim10-1 conf: 41; TIM10 conf: 34; tim23-1 confirm: 41

How did C#CCOCCOCCOCCNc1nc(N2CCN(C(=O)CCCCCCCCCCNC(=O)[C@H](CCCCN)n3cc(C[C@@H](C)CC)nn3)CC2)nc(N2CCN(C(=O)CCCCCCCCCCNC(=O)[C@H](CCCN=C(N)N)n3cc(C[C@@H](C)CC)nn3)CC2)n1 do in these assays?
NALP3 yeast inh: inactive; PfHsp90 yeast 2: inactive; TIM10 inh: inactive; tim10-1 inh: inactive; tim23-1 inh: inactive

What do the screens show for `Cc1nc2scc(C)n2c(=O)c1S(=O)(=O)N1CCN(c2ccccn2)CC1`?
NALP3 yeast inh: inactive; PfHsp90 yeast 2: inactive; TIM10 inh: inactive; SKKanGAS inh: inactive; tim10-1 inh: inactive; tim23-1 inh: inactive

Results for C/C(=N\NC(=O)c1ccc(Cl)cc1)c1ccccn1 ?
NALP3 yeast inh: 72; PfHsp90 yeast 2: inactive; TIM10 inh: inactive; SKKanGAS inh: 87; tim10-1 inh: inactive; tim23-1 inh: 50; NALP3 confirm: 85; Casp1-ASC yeast: 94; NALP3 yeast rt: 83; tim23-1 confirm: 45
